Bioassay records (PubChem BioAssay)
hgDAF12 agonist – hgDAF-12 agonism, primary luciferase screen; HEK293 GAL4-hgDAF12 UAS-luciferase reporter, agonist luminescence; normalized to butyrate control; activation, % at 6.8 µM; actives 1.8% (n = 370,000); AID 687014;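 active means activation above a cutoff set at the mean of all screened compounds plus 3 SD, cut at about 10% in these data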;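 further: 0% = DMSO wells and 100% = sodium butyrate wells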
ssDAF12 agonist – S. stercoralis DAF-12 activation, primary screen; HEK293 ssDAF-12/GRIP1 lit1-tk-luc reporter, luminescence; % of 3 µM dafachronic acid response; activation, % at 6.8 µM; actives 1% (n = 370,000);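 active means activation above the mean over all tested compounds plus 3 SD, cut at about 0.9% in these data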;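 further: 0% = DMSO-only wells and 100% = 3 µM delta7-dafachronic acid wells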
DAX1 inh-1 – NR0B1 (DAX1) inhibition; P51843; HEK293 Gal4-DAX1 luciferase reporter, luminescence; inhibition, % at 6.75 µM; actives 0.99% (n = 340,000);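 active means inhibition above the mean over all tested compounds plus 3 SD, cut at about 4.2% in these data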;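 further: 0% = DAX1-transfected cells with DMSO and 100% = empty-vector control cells with DMSO; inhibition shows as a rise in luminescence from relieved DAX1 repression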
Target sequence (P51843 207-470 limits assumed): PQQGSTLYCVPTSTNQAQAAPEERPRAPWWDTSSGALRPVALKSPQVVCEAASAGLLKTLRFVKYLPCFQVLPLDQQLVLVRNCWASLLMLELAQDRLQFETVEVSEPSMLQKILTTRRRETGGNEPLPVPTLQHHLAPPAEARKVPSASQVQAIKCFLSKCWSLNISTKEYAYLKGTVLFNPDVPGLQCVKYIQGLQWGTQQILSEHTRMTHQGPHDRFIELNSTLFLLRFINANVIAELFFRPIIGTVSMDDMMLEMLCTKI
DAX1 inh-2 – DAX1 (NR0B1) inhibition, primary screen; HEK293T StAR-luciferase reporter, SF-1/DAX-1 repression relief; inhibition, % at 6.8 µM; actives 1.1% (n = 370,000);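 active means inhibition above the mean over all tested compounds plus 3 SD, cut at about 3.6% in these data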;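 further: 0% = DAX-1 cells with DMSO and 100% = cells lacking DAX-1 with DMSO; higher inhibition means more luminescence from relief of DAX-1 repression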
hcDAF12 agonist – activates DAF-12 receptor from parasite H. contortus. AID 652067. activation, % at 6.8 µM. HEK293 hcDAF-12 lit1-tk-luc reporter, luminescence; 0% DMSO, 100% Δ7-dafachronic acid. actives 1.4% (n = 370,000);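 active means activation above the mean of all tested compounds plus 3 SD, cut at about 5.5% in these data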;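 further: 100% = response to 3 µM Δ7-dafachronic acid high control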
Active calls of the source: *; x = not tested or not shown. In the library only some 4.1% were active in any assay of this set; here they are far more common.

SMILES	hgDAF12 agonist	ssDAF12 agonist	DAX1 inh-1	DAX1 inh-2	hcDAF12 agonist
CCOC(=O)N1CCN(C(=O)C[C@@H]2C[C@@]3(C(=O)OCC)CCC=C3N(Cc3ccco3)C2=O)CC1	0	-1	x	1	-2
C/C(=N\NC(=O)c1c(Cl)cnn1C)c1cccnc1	6	-1	2	4.3*	1
Cc1cc(NC(=O)C(C)Sc2nc(-c3cccs3)nc3ccccc23)no1 (stereo unspecified)	1	-1	4.5*	2	-2
COc1cccc2cc(C(=O)N3CCCc4ccccc43)oc12	3	-1	0	-1	-4
COC(=O)[C@@]12CCCCC3=C1N(CCC3)C(=O)[C@H]2CC(=O)N1CCCCC1	3	-1	x	0	1
O=C(Nc1ccc(-c2nc3cccnc3s2)cc1)c1ccc(Cl)nc1	4	-1	1	1	0
CCc1nc2c(OCc3ccc(F)cc3)cccn2c1N(C)C(=O)CC(C)C	-3	-2	x	-1	-1
C#CCSc1nnnn1-c1cccc(Cl)c1	2	-2	4.3*	-1	-2
COc1ccc(N2CCN(CCCNC(=S)Nc3c(C)cccc3C)CC2)cc1	0	-1	5.6*	1	-1
CC1(C)CC(=O)C2=C(C1)OC(N)=C(C#N)[C@@H]2c1ccccc1[N+](=O)[O-]	4	1.5*	0	0	2
Cc1ccccc1CN1CCCCC(NC(=O)c2ccc(F)c(F)c2)C1=O (stereo unspecified)	-4	0	x	-2	-4
Cc1cc(C)cc(OCC(=O)OCC(=O)NC2CCCCCCC2)c1	2	-1	2	4.3*	0
COc1ccccc1NC(=O)Cn1ccn(-c2cccc3ccccc23)c(=O)c1=O	3	-1	-1	0	0
COc1ccc(-c2nc(CN3CCCCC3c3cccnc3)c(C)o2)c(F)c1 (stereo unspecified)	12*	-1	0	0	-1
O=C(COc1ccccc1)Nc1nccs1	6	0	1	4	3
COc1ccc(C(C(=O)NCc2ccccc2)N(Cc2cccnc2)C(=O)c2snc(C(N)=O)c2N)cc1OC (stereo unspecified)	-3	-1	4.3*	0	0
COc1ccc(F)c(CN(C)CC2CCCN(CCc3ccc(F)cc3)C2)c1 (stereo unspecified)	0	-1	4.5*	0	0
COCCN=C1Sc2ccccc2[C@@H]2C[C@H]3[C@H](CON3C)CN12	-3	-1	x	1	0
CC1CN(S(=O)(=O)c2cc(C(=O)NCCC3=CCCCC3)ccc2Cl)CC(C)O1 (stereo unspecified)	6	-1	-1	3.8*	1
CC1(C)CC2CC(C)(CN2C(=O)COC(=O)c2ccc(NC(=O)CC#N)cc2)C1 (stereo unspecified)	2	-2	-1	0	-1
Cc1ccc(S(=O)(=O)N2C[C@H]3[C@H]4C(=O)N(c5ccccc5)C(=O)[C@H]4CC(=O)[C@H]3[C@@H]2c2cccc3ccccc23)cc1	3	0	x	4.3*	2
Cc1cc(C(=O)COC(=O)c2n[nH]c3ccccc23)c(C)n1C	17*	1.2*	2	4.5*	8.1*
O=C(Cn1ncc(N2CCOCC2)c(Cl)c1=O)c1ccc(Cl)cc1	0	-1	5.4*	0	0
O=C(NNC(=S)NC(=O)c1ccccc1)c1ccc(O)cc1	1	-1	0	0	1
COc1cnn(-c2ccc(C)cc2)c(=O)c1Cl	12*	-1	0	1	3
SMILES	hgDAF12 agonist	ssDAF12 agonist	DAX1 inh-1	DAX1 inh-2	hcDAF12 agonist
COc1cc2c(cc1NC(=O)COC(=O)C(CCSC)NC(=O)c1ccccc1Cl)oc1ccccc12 (stereo unspecified)	-1	2.5*	-1	1	5
COc1cc(CN2CCC(Cc3ccccc3)CC2)cc(OC)c1OC	1	-2	5.1*	0	-1
O=C1CCCc2nc3c(cc21)C(O)Oc1c-3ccc2ccccc12 (stereo unspecified)	12*	-1	1	2	2
C(=NN1CCCCCC1)c1ccccc1	3	-1	0	2	1
Nc1nonc1N/N=C/c1c(O)ccc2ccccc12	-2	-1	-2	-1	-2
CCCCCn1cc(CCC(=O)Nc2ccc(Oc3cccnc3)cc2)c2ccccc21	1	-1	x	0	-1
Cc1cccc(C)c1NC(=O)C(c1cccc([N+](=O)[O-])c1)N(C)C(=O)c1ccccn1 (stereo unspecified)	-2	1.0*	0	-1	-1
